# Reference: PubChem BioAssay (EPA / NIEHS)
# Active and inactive are the calls of the source. How the source made its calls: active means hit-call score of the fitted dose curve at least 0.9, where 1 is the maximum; inactive means score below 0.9.
# Read-out: Tumor necrosis factor (Homo sapiens) (UniProt P01375)
# Assay: BSK_BT_xTNFa: BioMAP Diversity Plus: BT Assay for Tumor necrosis factor alpha (TNF-alpha) Biomarker Activity (AID 2284230)
# Conditions: primary human B cells with PBMC
# Protocol: BSK_BT is a cell-based, multiplexed-readout assay that uses B cell and peripheral blood mononuclear cells, a human vascular primary cell co-culture, with measurements taken at 24 hours after chemical dosing in a microplate: 96-well plate.BSK_BT_xTNFa is an assay component of the BSK_BT assay. It measures secreted TNF-alpha related to regulation of gene expression using LumineX xMAP technology.Data from the assay component BSK_BT_xTNFa was analyzed at the endpoint, BSK_BT_xTNFa, in the positive analysis fitting direction relative to DMSO as the negative control and baseline of activity. Using a type of cytokine quantitation reporter, gain or loss-of-signal activity can be used to understand protein changes. To generalize the intended target to other relatable targets, this assay endpoint is annotated to the 'cytokine' intended target family, where the subfamily is 'inflammatory factor'.
# The levels of cell surface (or secreted, indicated by the prefix "s") biomarker endpoints were measured by ELISA. Overt cytotoxicity to cells in confluent adherent cultures (all systems other than the BT system) was assessed by measuring total protein levels using sulforhodamine B (SRB) staining in parallel cultures at the time of biomarker measurements, indicated as SRB endpoints. For proliferation assays for adherent cell types, individual cell types are cultured at sub-confluence and relative cell numbers quantified by SRB staining at time points optimized for each system (48 h: 3C and CASM3C systems; 72 h: BT and HDF3CGF systems; 96 h: SAg system). SRB was performed by staining cells with 0.1% SRB after fixation with 10% TCA and reading wells at 560 nm.Viability and proliferation of PBMC (T cells) was quantified by Alamar Blue reduction for the SAg and BT systems. For PBMC viability (referred to as PBMC Cytotoxicity within the assay endpoint names), cells were plated (75,000/well in a 96-well plate) and then chemical samples added for 1 h before addition of activators, SEB and TSST-1 (20 ng/mL final concentration each). Cells were incubated for 90 h. Then, Alamar Blue (20 uL/well) (Invitrogen, Cat DAL1100) was added for 6 h, and the plates were read with a fluorescence microplate reader at 546/580 nm (excitation/emission). For PBMC proliferation, cells were plated and activated as above but incubated for only 16 h prior to addition of Alamar Blue. Plates were read after 6 h.
# Tumor necrosis factor (Homo sapiens), sequence (P01375 whole entry, looked up): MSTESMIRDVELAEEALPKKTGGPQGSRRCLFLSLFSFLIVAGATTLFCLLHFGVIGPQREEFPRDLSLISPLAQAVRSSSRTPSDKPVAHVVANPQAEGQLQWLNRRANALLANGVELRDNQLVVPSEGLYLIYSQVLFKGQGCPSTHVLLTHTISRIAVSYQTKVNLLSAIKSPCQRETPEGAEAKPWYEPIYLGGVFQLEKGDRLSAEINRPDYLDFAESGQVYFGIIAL
Compound,outcome,AC50
CC(C)CCCCCCOC(=O)c1ccccc1C(=O)OCCCCCCC(C)C,inactive,–
Nc1ccc(-c2ccc(N)c(Cl)c2)cc1Cl,–,20 µM (active)
O=S(=O)(c1ccc(Cl)cc1)c1ccc(Cl)cc1,inactive,–
O=C(O)C(F)(F)C(F)(F)C(F)(F)C(F)(F)C(F)(F)C(F)(F)F,inactive,–
O=[N+]([O-])c1ccc2c3c(cccc13)CC2,inactive,–
CCCCCCCCC(=O)NCc1ccc(O)c(OC)c1,inactive,–
ClC(Cl)=C(Cl)C(Cl)=C(Cl)Cl,inactive,–
OCc1ccco1,inactive,–
ClC1=C(Cl)[C@]2(Cl)[C@H]3[C@H]([C@H]4C=C[C@H]3C4)[C@@]1(Cl)C2(Cl)Cl,–,33.1 µM (active)
Oc1ccc(-c2ccccc2)cc1,inactive,–
COP(=S)(OC)Oc1c(Cl)cc(C)cc1Cl,inactive,–
CCOP(=S)(OCC)SCCS(=O)(=O)CC,inactive,–
CCSC(C)CC1CC(=O)C(C(CC)=NOC/C=C/Cl)=C(O)C1 (stereo unspecified),inactive,–
COP(=S)(OC)Oc1ccc(S(=O)(=O)N(C)C)cc1,inactive,–
CCOC(=O)/C=C(C)/C=C/C[C@@H](C)CCCC(C)C,–,30.6 µM (active)
COP(=S)(OC)Oc1cc(Cl)c(Cl)cc1Cl,inactive,–
CCCCC(CC)CO[N+](=O)[O-] (stereo unspecified),inactive,–
COP(=S)(OC)Oc1ccc(Sc2ccc(OP(=S)(OC)OC)cc2)cc1,inactive,–

Compound,outcome,AC50
NC(=S)Nc1ccccc1,inactive,–
O=Cc1cccc(Oc2ccccc2)c1,inactive,–
O=C(O)CCC(F)(C(F)(F)F)C(F)(F)F,inactive,–
O=C(OC1CCCCC1)c1ccccc1C(=O)OC1CCCCC1,–,32.1 µM (active)
C(=NC1CCCCC1)=NC1CCCCC1,–,10.9 µM (active)
BrCCBr,inactive,–
CCNc1nc(NC(C)(C)C)nc(SC)n1,–,20 µM (active)
COc1cc(OC)nc(NC(=O)NS(=O)(=O)c2ncccc2C(=O)N(C)C)n1,inactive,–
COC(=O)c1sccc1S(=O)(=O)NC(=O)Nc1nc(C)nc(OC)n1,inactive,–
O=C(O)C(F)(F)C(F)(F)C(F)(F)C(F)(F)C(F)(F)C(F)(F)C(F)(F)C(F)(F)C(F)(F)C(F)(F)F,inactive,–
COC[C@H](C)N(C(=O)CCl)c1c(C)csc1C,inactive,–
CC1(C)Cc2cccc(O)c2O1,inactive,–
CC(=O)C(Cl)C(=O)N(C)C (stereo unspecified),–,29.6 µM (active)
CC(C)c1ccc(CO)cc1,inactive,–
Nc1cccc2ccccc12,inactive,–
Nc1ncc([N+](=O)[O-])s1,inactive,–
CCOP(=S)(OCC)Oc1ccc(S(C)=O)cc1 (stereo unspecified),inactive,–
Oc1c(I)cc(I)cc1I,inactive,–
